Screening results from PubChem.
Only some compounds are listed: those with a hit (about 10% of all), similar ones and a draw of the others.
JMJD2A Tudor: JMJD2A Tudor domain (human) inhibition; AID 504339; Potency, µM (doses to about 114 µM), without a hit: top-dose activity change, negative = inhibition, most hits filed as inhibitors; hit rate 4.4% among 390,000; AlphaScreen JMJD2A-Tudor / H3K4me3 peptide binding; also: % is scaled to controls: 0 for no effect and ±100 for the full control effect; nearly all actives have a fitted effect of over 50% in size
Target sequence (O75164 whole entry, looked up, the tested form may be a part): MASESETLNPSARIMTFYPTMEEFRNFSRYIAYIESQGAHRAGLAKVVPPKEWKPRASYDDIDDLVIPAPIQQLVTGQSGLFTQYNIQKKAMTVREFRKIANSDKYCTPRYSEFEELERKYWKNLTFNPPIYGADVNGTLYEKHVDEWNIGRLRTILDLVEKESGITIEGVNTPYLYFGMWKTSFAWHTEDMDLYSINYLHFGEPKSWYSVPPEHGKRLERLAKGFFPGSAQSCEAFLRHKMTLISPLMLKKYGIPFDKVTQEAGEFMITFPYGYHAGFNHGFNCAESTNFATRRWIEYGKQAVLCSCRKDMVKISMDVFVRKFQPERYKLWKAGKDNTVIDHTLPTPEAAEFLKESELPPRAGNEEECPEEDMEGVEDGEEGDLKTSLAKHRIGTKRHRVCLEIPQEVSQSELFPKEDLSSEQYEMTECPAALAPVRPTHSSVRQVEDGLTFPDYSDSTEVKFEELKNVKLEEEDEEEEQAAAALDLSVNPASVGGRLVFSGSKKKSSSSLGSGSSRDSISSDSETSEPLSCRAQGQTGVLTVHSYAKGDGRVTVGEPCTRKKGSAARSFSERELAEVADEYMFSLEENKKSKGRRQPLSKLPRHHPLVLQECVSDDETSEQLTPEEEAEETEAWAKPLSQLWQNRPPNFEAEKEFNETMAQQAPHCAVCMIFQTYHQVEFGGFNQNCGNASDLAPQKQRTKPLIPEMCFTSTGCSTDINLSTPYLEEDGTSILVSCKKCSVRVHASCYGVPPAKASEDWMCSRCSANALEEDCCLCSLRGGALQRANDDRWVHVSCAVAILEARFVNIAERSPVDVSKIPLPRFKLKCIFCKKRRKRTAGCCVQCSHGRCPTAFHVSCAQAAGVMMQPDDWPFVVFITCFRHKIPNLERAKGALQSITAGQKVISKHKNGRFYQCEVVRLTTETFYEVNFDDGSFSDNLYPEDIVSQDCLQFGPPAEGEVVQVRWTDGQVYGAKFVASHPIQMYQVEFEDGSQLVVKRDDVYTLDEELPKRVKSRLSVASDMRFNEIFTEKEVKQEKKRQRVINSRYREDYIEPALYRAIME
HP1b binding inh: inhibitors of HP1-beta chromodomain binding to methylated histone tails. Potency, µM (titrated, usually from 114 µM), inactives show at the top dose activity change, negative = inhibition, actives largely listed as inhibitors. AlphaScreen HP1-beta / biotin-H3K9me3 peptide binding. P83916. hit rate 0.56% among 390,000; also: nearly all actives have a fitted effect of over 70% in size
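Compound inhibition of the preformed complex between 50 nM HP1-beta and 50 nM biotinylated H3K9me3 peptide was read by AlphaScreen. Buffer was PBS pH 7.4 with 0.01% Tween-20. Incubations ran 30 min at room temperature, with 10 ug/mL donor/acceptor beads.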
BAZ2B inh: BAZ2B (human) inhibition; AlphaScreen BAZ2B-H3K14Ac peptide displacement; Potency, µM (top dose mostly 114 µM), for the others: at the top dose activity change, negative = inhibition, usual class: inhibitors; hit rate 4.4% among 360,000; also: % is scaled to controls: 0 for no effect and ±100 for the full control effect; nearly all actives have a fitted effect of over 60% in size
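BAZ2B (50 nM) with biotin-H3(5-23)K14Ac peptide (50 nM) in PBS pH 7.4, 0.01% Tween-20, preformed 30 min, then compound 30 min at room temperature; top concentration 110uM. AlphaScreen streptavidin donor/nickel chelate acceptor beads (10 ug/mL final), 20 min dark, signal read.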
GLS inh: blocks human kidney-isoform glutaminase activity; Potency, µM (highest dose often 45.5 µM), without a hit: top-dose activity change, negative = inhibition, hits mostly inhibitors; GLS enzymatic activity, qHTS titration; O94925; hit rate 0.21% among 410,000; also: % is scaled to controls: 0 for no effect and ±100 for the full control effect
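Assay buffer: 45 mM KH2PO4 pH 8.2, 0.02% Tween-20. hKGA acts on L-glutamine (1 mM solution added); product glutamate is reported by an oxidase/peroxidase Amplex Red coupling, with fluorescence taken at baseline and 30 min.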
G9a block: inhibitors of human histone lysine methyltransferase G9a; G9a H3K9 monomethylation, AlphaScreen, 2 h; Q96KQ7; hit rate 8.8% among 350,000; Potency, µM (highest dose often 102 µM), without a hit: at the highest dose activity, negative = inhibition, most hits filed as inhibitors; also: % is scaled to controls: 0 for no effect and ±100 for the full control effect; nearly all actives have a fitted effect of over 75% in size
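Using a bead-based AlphaScreen, monomethylated H3K9 product from 2 h room-temperature reactions (G9a 20 nM, peptide 500 nM, SAM 20 uM) was detected with 0.5 ug/mL rabbit anti-H3K9me1 antibody.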
Starred values were filed as active, the others as inactive; ! = not confirmed by another sample; [ ] = another dose, or the depositor's remark. Calls follow the shape of the dose curve; as a rule, active = well fitted curve in the direction sought with a large enough effect; inconclusive = small, poorly fitted or top-dose-only effect, or another doubt; inactive = no such curve, though single readings can be large; an effect the other way counts as inactive or inconclusive. Potency is read from the fitted curve at half-maximal effect.

What do the screens show for `O=C1CC(N2CCC(O)(c3ccc(Cl)cc3)CC2)C(=O)N1Cc1ccc(N2CCCC2=O)cc1` (centres undefined)?
JMJD2A Tudor: -1.7%; HP1b binding inh: 47.9%; BAZ2B inh: 5.8%; GLS inh: 0.0%; G9a block: inconclusive

How did O=C(O)/C=C/C(=O)Nc1ccc(SC(F)(F)F)cc1 do in these assays?
JMJD2A Tudor: 0.0%[57.1 µM]; HP1b binding inh: 27.4%; BAZ2B inh: -14.1%; GLS inh: 1.0%; G9a block: inconclusive

How did Cc1nc2ccccc2n1CCc1nc2c3ccccc3nc(=S)n2[nH]1 do in these assays?
JMJD2A Tudor: 63.1µM*; HP1b binding inh: 15.2%; BAZ2B inh: -3.3%; GLS inh: -2.6%; G9a block: 14.1µM*

How did Fc1ccc(-c2n[nH]c(=S)n2Cc2ccccc2)cc1 do in these assays?
JMJD2A Tudor: 17.8µM*; HP1b binding inh: 6.1%; BAZ2B inh: -1.0%; GLS inh: 27.3%; G9a block: inconclusive

Results for COC(=O)c1ccccc1NC(=O)Cn1ncc2c(C)n(Cc3ccc(F)cc3)c(C)c2c1=O ?
JMJD2A Tudor: -13.8%; HP1b binding inh: 33.2%; BAZ2B inh: -26.6%; GLS inh: 0.7%; G9a block: 9.8%[59 µM]

Results for NS(=O)(=O)c1ccc(NC(=O)CN2CCCc3ccccc32)cc1 ?
JMJD2A Tudor: -19.6%; HP1b binding inh: 8.5%; BAZ2B inh: -26.3%; GLS inh: -10.4%; G9a block: 28.2µM*

What do the screens show for `COc1ccccc1NC(=O)C(=O)NNC(=O)c1ccco1`?
JMJD2A Tudor: inconclusive; HP1b binding inh: 15.8%; BAZ2B inh: inconclusive; GLS inh: 23.4%; G9a block: 8.91µM*

What do the screens show for `CCOC(=O)CC(c1ccc([N+](=O)[O-])cc1)n1c(C)ccc1C` (centres undefined)?
JMJD2A Tudor: -33.7%; HP1b binding inh: inconclusive; BAZ2B inh: 44.7µM*; GLS inh: -9.9%; G9a block: inconclusive

How did O=c1[nH]c(/C=C\c2cccnc2)c([N+](=O)[O-])c(=O)[nH]1 do in these assays?
JMJD2A Tudor: -72.2%; HP1b binding inh: -21.9%; BAZ2B inh: -0.9%; GLS inh: 2.6%; G9a block: -26.2%

Results for O=C(c1ccccc1)N1CCN(CC(O)Cn2ccc3ccccc32)CC1 (centres undefined) ?
JMJD2A Tudor: inconclusive; HP1b binding inh: inconclusive; BAZ2B inh: 56.2µM*; GLS inh: 9.0%; G9a block: 11.2µM*

How did Cc1ccc(CN2C(=O)SC(Nc3ccc(Cl)cc3)C2=O)cc1 (centres undefined) do in these assays?
JMJD2A Tudor: 7.9%; HP1b binding inh: 42.0%; BAZ2B inh: 11.8%; GLS inh: -12.3%; G9a block: 7.2%[59 µM]

Results for Cc1ccc(OCC(=O)OC2CCCN(C)C2)cc1 (centres undefined) ?
JMJD2A Tudor: inconclusive; HP1b binding inh: 31.7%; BAZ2B inh: -4.2%; GLS inh: -0.9%; G9a block: 0.9%[0.501 µM]

What do the screens show for `COc1ccc(-c2ccc(C(=O)C3CC3)cc2)cc1`?
JMJD2A Tudor: -6.8%; HP1b binding inh: 56.7%; BAZ2B inh: -6.9%; GLS inh: 7.3%; G9a block: 21.0%

How did Cc1ccn2c(Nc3ccc(F)cc3)c(-c3ccc(C)o3)nc2c1 do in these assays?
JMJD2A Tudor: -10.2%; HP1b binding inh: 38.8%; BAZ2B inh: -7.3%; GLS inh: -5.4%; G9a block: -45.1%[59 µM]

Results for O=C(COc1ccccc1)N=C1SC2CS(=O)(=O)CC2N1c1ccccc1 (centres undefined) ?
JMJD2A Tudor: -8.1%; HP1b binding inh: 63.2%; BAZ2B inh: -1.4%[57.1 µM]; GLS inh: 5.7%; G9a block: 5.7%

Results for O=C(CSc1ccccc1F)NC(=O)c1ccccc1Br ?
JMJD2A Tudor: -17.1%; HP1b binding inh: 33.2%; GLS inh: 58.0%

Results for O=c1c2ccc(F)cc2sn1-c1ccccc1 ?
GLS inh: 7.08µM*

What do the screens show for `Cc1cc(-c2ccccc2)nc(Nc2nc3c(C)cccc3c(=O)[nH]2)n1`?
JMJD2A Tudor: -6.6%[11.4 µM]; HP1b binding inh: 44.9%; GLS inh: inconclusive

What do the screens show for `COc1ccc(Br)cc1C1Nc2cccc3cccc(c23)N1`?
JMJD2A Tudor: inconclusive; HP1b binding inh: -17.4%; BAZ2B inh: 44.7µM*; GLS inh: -6.1%; G9a block: -6.4%[0.501 µM]

What do the screens show for `COC(=O)c1ccsc1NC(=O)CN1CCN(Cc2ccc3c(c2)OCO3)CC1`?
JMJD2A Tudor: -30.2%; HP1b binding inh: 14.8%; BAZ2B inh: -0.8%; GLS inh: -0.3%; G9a block: -2.9%

What do the screens show for `Cc1cccc(C(=O)n2c(=S)nc3cc(C)ccn32)c1`?
JMJD2A Tudor: 39.8µM*; HP1b binding inh: -14.7%; BAZ2B inh: -40.4%; GLS inh: -2.1%; G9a block: 7.94µM*

What do the screens show for `CCCN1CNc2c(c(=O)[nH]c(=S)n2CCc2cc(OC)ccc2OC)C1`?
JMJD2A Tudor: -9.5%; HP1b binding inh: 28.9%

What do the screens show for `Cc1cc(OCCCSc2nc(-c3ccc(C(C)(C)C)cc3)nc3cc(=O)[nH]n23)ccc1Cl`?
JMJD2A Tudor: 31.6µM*; HP1b binding inh: inconclusive; BAZ2B inh: 28.2µM*; GLS inh: -20.4%; G9a block: -1.3%[59 µM]

What do the screens show for `c1ccc(OCCCN2CCCC2)cc1`?
JMJD2A Tudor: 2.82µM*; HP1b binding inh: -45.2%; BAZ2B inh: 79.4µM*; GLS inh: 5.0%; G9a block: 3.16µM*

Results for O=C1N[C@@H](Cc2ccccc2)C(=O)N2CCCC12 (some centres undefined) ?
JMJD2A Tudor: -23.0%; HP1b binding inh: 7.3%; GLS inh: 3.1%; G9a block: 24.7%[135 µM]

Results for COc1ccccc1-c1nn2c(C3COc4ccccc4O3)nnc2s1 (centres undefined) ?
JMJD2A Tudor: -35.8%; HP1b binding inh: -38.3%; BAZ2B inh: -22.8%; G9a block: 3.55µM*

What do the screens show for `CC(C)c1cnc2c(c1SCC(=O)N1CCCCC1)c(=O)n(C)c(=O)n2C`?
JMJD2A Tudor: -4.9%; HP1b binding inh: 12.9%[57 µM]; BAZ2B inh: -10.3%; GLS inh: -4.6%; G9a block: inconclusive

How did COCCn1c(C)cc(C2=NNC(=Nc3ccccc3)SC2)c1C do in these assays?
JMJD2A Tudor: -32.5%; HP1b binding inh: -3.4%; BAZ2B inh: 50.1µM*; GLS inh: 21.0%; G9a block: inconclusive

Results for CCCC(=O)NC(c1ccc(N(C)C)cc1)c1c(O)ccc2ccccc12 (centres undefined) ?
JMJD2A Tudor: 31.6µM*; HP1b binding inh: 50.1µM*; BAZ2B inh: 17.8µM*; GLS inh: 30.9%; G9a block: 31.6µM*

How did Oc1ccc(C2=Nn3c(nnc3-c3ccco3)SC2)cc1O do in these assays?
JMJD2A Tudor: 44.7µM*; HP1b binding inh: inconclusive; BAZ2B inh: inconclusive; GLS inh: inconclusive; G9a block: 12.6µM*
